Source: PubChem BioAssay (Sanford-Burnham Center for Chemical Genomics)
An excerpt weighted towards active compounds, which were near 31% of everything screened.
CYP2C19 activ: increases human CYP2C19 enzyme activity | P33261 | recombinant CYP2C19, luciferin-H EGE luminescence; active compounds read high; 0 = fully inhibited enzyme, 1 = untreated enzyme | activation factor at 5 µM | 96,000 tested, under 10 active | AID 1025;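 active = activation factor of at least 2 at 5 µM in the primary screen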
Target sequence (P33261 whole entry, looked up): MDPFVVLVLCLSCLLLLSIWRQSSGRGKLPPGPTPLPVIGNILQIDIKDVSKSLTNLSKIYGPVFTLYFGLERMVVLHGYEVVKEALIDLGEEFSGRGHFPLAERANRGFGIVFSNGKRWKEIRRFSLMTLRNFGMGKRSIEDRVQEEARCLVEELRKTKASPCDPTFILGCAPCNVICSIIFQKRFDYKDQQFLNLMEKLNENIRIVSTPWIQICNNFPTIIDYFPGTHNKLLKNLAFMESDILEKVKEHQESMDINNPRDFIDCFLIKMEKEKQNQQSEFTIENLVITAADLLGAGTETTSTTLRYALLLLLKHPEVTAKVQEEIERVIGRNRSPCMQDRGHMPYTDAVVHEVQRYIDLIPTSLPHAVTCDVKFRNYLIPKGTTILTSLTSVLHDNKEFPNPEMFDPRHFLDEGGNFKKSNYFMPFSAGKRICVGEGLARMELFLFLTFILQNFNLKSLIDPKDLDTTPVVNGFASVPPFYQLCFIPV
CYP2C19 inhib: blocks human cytochrome P450 2C19. P33261. CYP2C19 Supersomes, luciferin-H EGE luminescence, 30 min. inhibition, % at 5 µM. 96,000 compounds, 21% hits. AID 778;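 active = CYP2C19 inhibition above a set limit at 5 µM in the primary screen, cut at about 50% in these data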
CYP2C9 activ: CYP2C9 (human) activation. P11712. recombinant CYP2C9, luciferin-H conversion, luminescence; active compounds read high; factor 1 = untreated enzyme, 0 = blocked. activation factor at 5 µM. 96,000 compounds, 1.4% hits;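 active = activation factor of 2 or more for CYP2C9 at a 5 µM dose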
PLAP activator: activates human placental alkaline phosphatase; activation fold at 20 µM; 96,000 compounds, 1.2% hits; purified PLAP enzyme, luminescent substrate read-out; active compounds read high; P05187; in the data active = activation fold above about 2
CYP2C9 inhib: human CYP2C9 inhibition; P11712; CYP2C9 Supersomes, luciferin-H conversion, luminescence; inhibition, % at 5 µM; 96,000 compounds, 20% hits;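 active = blocking of liver enzyme CYP2C9 beyond about 50% at 5 µM, limit read from the data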
Hits are given with their value; 0 = inactive.

SMILES	CYP2C19 activ	CYP2C19 inhib	CYP2C9 activ	PLAP activator	CYP2C9 inhib
CC(C)OC(=O)CCC(=O)Nc1nc2ccccc2s1	0	81	0	0	66
Cc1[nH]c2ccc(F)cc2c(=O)c1SC(F)(F)C(F)C(F)(F)F (stereo not drawn)	0	79.7	0	0	55.5
O=C(NCCCN1CCOCC1)C1CCC(=O)N1C1CCCCC1 (stereo not drawn)	0	0	0	0	0
COc1ccc(NC(=O)CSc2nccn2-c2cccc(OC)c2)cc1	0	58.8	0	0	69.7
O=C1c2ccccc2C(=O)N1CCc1nc2ccccc2c(=O)n1CCCn1ccnc1	0	0	0	0	80.0
Cn1c(C(=O)N2CCCc3ccccc32)cc2sccc21	0	71	0	0	0
Cc1ccc(N(CC(=O)NCc2ccco2)S(=O)(=O)c2ccccc2)cc1	0	94	0	0	92
CS(=O)(=O)N1CCN(C(=O)c2ccc(Br)s2)CC1	0	94	0	0	0
Cc1ccc(CS(=O)(=O)CCC(=O)NCCN2CCCC2)cc1	0	0	0	0	0
O=C(Nc1c(C(=O)NCc2ccco2)cnn1-c1ccccc1)c1ccc(F)cc1	0	0	0	0	0
CC(=O)N1CCc2cc3nc(C)cc(C)c3cc21	0	0	0	0	0
Cc1cc(S(=O)(=O)N2CCN(c3ccccc3O)CC2)c(C)s1	0	71	0	0	0
Cc1ccc(S(=O)(=O)c2c(C)nn(C(C)(C)C)c2OC(=O)c2ccc(Br)o2)cc1	0	69.8	0	0	95.1
Cn1c(=O)c2c(nc(NCc3ccco3)n2CCc2ccccc2)n(C)c1=O	0	0	0	0	0
c1cncc(CNC2CCCc3ccccc32)c1 (stereo not drawn)	0	0	0	0	0
NC(=O)C(c1ccc(Cl)cc1)c1ccc(Sc2ccc(Cl)cc2)nn1 (stereo not drawn)	0	63.4	0	0	0
CCOC(=O)c1nc2sc(C)c(C)c2c(=O)[nH]1	0	0	0	0	0
COc1ccc(C)cc1NC(=S)NNC(=O)c1ccccc1Cl	0	60.6	0	2.9	0
O=C(c1cc(-c2ccccc2)on1)N1CCN(Cc2ccc3c(c2)OCO3)CC1	0	70	0	0	68
CCOC(=O)CSc1nc2c(sc(=S)n2Cc2ccco2)c(=O)n1-c1ccc(F)cc1	0	56	0	0	72
O=C(CN1CCCN(Cc2ccc(F)cc2Cl)C1=O)NCc1ccccc1	0	0	0	0	0
CC(Oc1ccc(Cl)cc1Cl)C(=O)N/N=C1\CCCc2ccccc21 (stereo not drawn)	0	0	0	0	60.4
Cc1nc2ccc(NC(=O)N3CCCCC3)cc2s1	0	0	0	0	0
COC(=O)c1ccc(COC(=O)c2ccc(S(=O)(=O)N3CCC(C)CC3)cc2)o1	0	0	0	0	69
Cn1c(SCC(=O)Nc2ccc3c(c2)OCCO3)nnc1-c1ccccn1	0	0	0	0	0
SMILES	CYP2C19 activ	CYP2C19 inhib	CYP2C9 activ	PLAP activator	CYP2C9 inhib
CCOc1nc(NCCc2ccc(OC)c(OC)c2)nc(N2CCN(c3ccc(OC)cc3)CC2)n1	0	0	0	0	0
COc1ccccc1-c1c(C)c(C)nc(N)c1C#N	0	0	0	0	0
CCOC(=O)C1=C(C)N(C)C(=O)C1CC(=O)O (stereo not drawn)	0	0	0	0	0
CNc1cc(-n2nc(C)cc2-c2ccccc2)ncn1	0	61	0	0	0
Clc1ccc(OCc2cc(-c3ccccc3)no2)c(Cl)c1	0	0	0	0	0
CC(C)c1ccc(NC(=O)C(c2ccc3c(c2)OCO3)N2CCN(C(=O)c3ccco3)CC2)cc1 (stereo not drawn)	0	0	0	0	0
CN(c1ccccc1C(=O)O)S(C)(=O)=O	0	0	0	0	0
O=C(NCN1C(=O)C2C3C=CC(C3)C2C1=O)Nc1cccnc1 (stereo not drawn)	0	0	0	0	0
Cc1nc([N+](=O)[O-])c(N2CCN(Cc3ccccc3)CC2)n1Cc1ccccc1	0	54	0	0	57
CC(C)(C)C1(c2ccccc2)NC(=O)N(CC(=O)N2CCOCC2)C1=O (stereo not drawn)	0	0	0	0	0
Cc1cnc(NC(=O)CSc2ccc(Cl)cc2)s1	0	69	0	0	0
